The results in this text go back to PMC8384837, “Expanding the binding specificity for RNA recognition by a PUF domain”.

What all share (experiment): yeast three-hybrid, YBZ-1, SC-Leu-His + 0.5 mM 3-AT, 4 days
Holding throughout (details): tags: N-Gal4 AD-HA kept; label: inside an RPR1-promoter hybrid RNA with tandem MS2 sites; ssRNA

Assay [1] concerns the target PUM1 PUF domain R2-LPC (Homo sapiens, UniProt Q14671 828-1176, N899L;Y900P;Q903C). Put shortly:
(§1)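 The interaction score is the log change in variant frequency from input to selection. Scores were computed in log2 with a pseudocount of 1 for absent variants, using Illumina sequencing of PCR-amplified repeat regions. The input came from four days on SC-Leu and the selection from four days on SC-Leu-His + 0.5 mM 3-AT. The cells were strain YBZ-1 (LexA–MS2 coat fusion, HIS3 reporter) co-expressing Pumilio-1 PUF domain libraries and matching RNA elements from a centromeric plasmid.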

The target in assay [2] is PUM1 PUF domain R2-KVA (Homo sapiens, UniProt Q14671 828-1176, N899K;Y900V;Q903A). Put shortly: as §1
Sequence of PUM1 PUF domain R2-KVA (Q14671 828-1176 N899K/Y900V/Q903A): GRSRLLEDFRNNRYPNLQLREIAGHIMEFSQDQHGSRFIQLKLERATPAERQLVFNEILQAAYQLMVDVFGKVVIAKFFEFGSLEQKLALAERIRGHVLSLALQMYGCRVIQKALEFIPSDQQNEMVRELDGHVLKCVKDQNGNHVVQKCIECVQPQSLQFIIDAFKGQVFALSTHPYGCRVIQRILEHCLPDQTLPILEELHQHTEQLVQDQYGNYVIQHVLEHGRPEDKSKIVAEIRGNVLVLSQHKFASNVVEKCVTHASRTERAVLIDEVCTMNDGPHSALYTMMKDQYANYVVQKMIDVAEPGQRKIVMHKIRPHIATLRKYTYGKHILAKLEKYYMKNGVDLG
In assay [3] the target is PUM1 PUF domain R3-DWV (Homo sapiens, UniProt Q14671 828-1176, C935D;R936W;Q939V). Put shortly: as §1
Sequence of PUM1 PUF domain R3-DWV (Q14671 828-1176 C935D/R936W/Q939V): as the sequence (Q14671 828-1176 N899K/Y900V/Q903A) above, with K72N, V73Y, A76Q, C108D, R109W, Q112V counted along it
The target in assay [4] is PUM1 PUF domain R3-YYR (Homo sapiens, UniProt Q14671 828-1176, C935Y;R936Y;Q939R). The gist of the method:
as §1

Assay [5] concerns the target PUM1 PUF domain R2-NYP (Homo sapiens, UniProt Q14671 828-1176, Q903P). The gist of the method:
as §1

For assay [6], the target named is PUM1 PUF domain R3-GCK (Homo sapiens, UniProt Q14671 828-1176, C935G;R936C;Q939K). The gist of the method:
as §1

Assay [7] deals with PUM1 PUF domain R1-NFS (Homo sapiens, UniProt Q14671 828-1176, S863N;R864F;Q867S). The gist of the method: as §1
Sequence of PUM1 PUF domain R1-NFS (Q14671 828-1176 S863N/R864F/Q867S): as the sequence (Q14671 828-1176 N899K/Y900V/Q903A) above, with S36N, R37F, Q40S, K72N, V73Y, A76Q counted along it
Assay [8] concerns the target PUM1 PUF domain R8-MYF (Homo sapiens, UniProt Q14671 828-1176, N1122M;Q1126F). The gist of the method:
as §1

Assay [9] addresses PUM1 PUF domain R5-SQA (Homo sapiens, UniProt Q14671 828-1176, C1007S;R1008Q;Q1011A). Put shortly: as §1
Assay [10] concerns the target PUM1 PUF domain R7-LMF (Homo sapiens, UniProt Q14671 828-1176, S1079L;N1080M;E1083F). The gist of the method:
as §1

Sequence of PUM1 PUF domain R3-YYR (Q14671 828-1176 C935Y/R936Y/Q939R): as the sequence (Q14671 828-1176 N899K/Y900V/Q903A) above, with K72N, V73Y, A76Q, C108Y, R109Y, Q112R counted along it
Sequence of PUM1 PUF domain R3-GCK (Q14671 828-1176 C935G/R936C/Q939K): as the sequence (Q14671 828-1176 N899K/Y900V/Q903A) above, with K72N, V73Y, A76Q, C108G, R109C, Q112K counted along it
Sequence of PUM1 PUF domain R2-NYP (Q14671 828-1176 Q903P): as the sequence (Q14671 828-1176 N899K/Y900V/Q903A) above, with K72N, V73Y, A76P counted along it
Sequence of PUM1 PUF domain R8-MYF (Q14671 828-1176 N1122M/Q1126F): as the sequence (Q14671 828-1176 N899K/Y900V/Q903A) above, with K72N, V73Y, A76Q, N295M, Q299F counted along it
Sequence of PUM1 PUF domain R5-SQA (Q14671 828-1176 C1007S/R1008Q/Q1011A): as the sequence (Q14671 828-1176 N899K/Y900V/Q903A) above, with K72N, V73Y, A76Q, C180S, R181Q, Q184A counted along it
Sequence of PUM1 PUF domain R7-LMF (Q14671 828-1176 S1079L/N1080M/E1083F): as the sequence (Q14671 828-1176 N899K/Y900V/Q903A) above, with K72N, V73Y, A76Q, S252L, N253M, E256F counted along it
Sequence of PUM1 PUF domain R2-LPC (Q14671 828-1176 N899L/Y900P/Q903C): as the sequence (Q14671 828-1176 N899K/Y900V/Q903A) above, with K72L, V73P, A76C counted along it

For the sequence “GGCUAGAACUAGUGGAUCCCCCGGCGCCCGGCGGCUCGAGCCCGGGUAAGUGUAAAGAGUCUGCAUGCCGCCGGGCGCCAUGCCUGCAGGUCGACUCUAGAAAACAUG”, the binding signal is 3.13 log2 enrichment (interaction score) in assay [1] and 3.4 log2 enrichment (interaction score) in [2].
“GGCUAGAACUAGUGGAUCCCCCGGCGCCCGGCGGCUCGAGCCCGGGUAAGUGUAAAUAGUCUGCAUGCCGCCGGGCGCCAUGCCUGCAGGUCGACUCUAGAAAACAUG”: the binding signal is 2.15 log2 enrichment (interaction score) in [3], 3.94 log2 enrichment (interaction score) in [4] and 4.08 log2 enrichment (interaction score) in [5].
For the sequence “GGCUAGAACUAGUGGAUCCCCCGGCGCCCGGCGGCUCGAGCCCGGGUAAGUGUAAGUAGUCUGCAUGCCGCCGGGCGCCAUGCCUGCAGGUCGACUCUAGAAAACAUG”, the binding signal was 3.22 log2 enrichment (interaction score) in assay [3] and 2.22 log2 enrichment (interaction score) in assay [6].
For the sequence “GGCUAGAACUAGUGGAUCCCCCGGCGCCCGGCGGCUCGAGCCCGGGUAAGUGUAACUAGUCUGCAUGCCGCCGGGCGCCAUGCCUGCAGGUCGACUCUAGAAAACAUG”, the binding signal in assay [4] was 2.31 log2 enrichment (interaction score).
Take “GGCUAGAACUAGUGGAUCCCCCGGCGCCCGGCGGCUCGAGCCCGGGUAAGUGUAAAUUGUCUGCAUGCCGCCGGGCGCCAUGCCUGCAGGUCGACUCUAGAAAACAUG”: the binding signal in assay [7] was 7.9 log2 enrichment (interaction score).
Turning to “GGCUAGAACUAGUGGAUCCCCCGGCGCCCGGCGGCUCGAGCCCGGGUAAGCGUAAAUAGUCUGCAUGCCGCCGGGCGCCAUGCCUGCAGGUCGACUCUAGAAAACAUG”, the binding signal in assay [8] was 2.53 log2 enrichment (interaction score).
Turning to “GGCUAGAACUAGUGGAUCCCCCGGCGCCCGGCGGCUCGAGCCCGGGUAAGUGUAAUUAGUCUGCAUGCCGCCGGGCGCCAUGCCUGCAGGUCGACUCUAGAAAACAUG”, in assay [6], the binding signal was 2.81 log2 enrichment (interaction score).
With “GGCUAGAACUAGUGGAUCCCCCGGCGCCCGGCGGCUCGAGCCCGGGUAAGUGUGAAUAGUCUGCAUGCCGCCGGGCGCCAUGCCUGCAGGUCGACUCUAGAAAACAUG”, the binding signal in assay [9] is 3.09 log2 enrichment (interaction score).
Consider “GGCUAGAACUAGUGGAUCCCCCGGCGCCCGGCGGCUCGAGCCCGGGUAAGUUUAAAUAGUCUGCAUGCCGCCGGGCGCCAUGCCUGCAGGUCGACUCUAGAAAACAUG”, for which the binding signal in [10] was 3.84 log2 enrichment (interaction score).
